The source of these data is PubChem BioAssay.

Unmarked numbers belong to inactive results. For some assays here: Potency and affinity values are given separately. Active and inactive are the calls of the source. Unless noted, the rule behind the calls is not given here.

The nature of experiment [1]: antimalarial activity against Dd2 strain (AID 2302;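 active = growth inhibition above 50% at the single 2 µM test dose, taken to imply half-maximal potency below 2 µM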;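 note: 0% = DMSO untreated growth and 100% = chloroquine plus artemisinin killed control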). Conditions: P. falciparum Dd2 in RBCs, LDH growth readout, 72 h; at 2 µM; hits give high values.
The nature of experiment [2]: HepG2 cytotoxicity, primary screen, cytotoxicity control for P. falciparum antimalarial project, cell-based, ATP luminescence (AID 2303;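 active = inhibition above 50%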;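 note: 0% = DMSO wells and 100% = digitonin-killed cells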). The settings on record: HepG2 viability, 24-48 h, at 10 µM, hits give high values.
The target of experiment [3] is L-lactate dehydrogenase (Plasmodium falciparum (isolate CDC / Honduras)) (UniProt Q27743). Briefly: PfLDH activity inhibition – cell lysate, 3D7 strain, counter-screen for P. falciparum growth inhibition project (AID 2304).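 Note: 0% = vehicle and 100% = reference inhibitor.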 The settings on record: P. falciparum 3D7 crude extract, LDH APAD/NBT absorbance; at 2 µM; hits give high values. Background: The purpose of a counterscreen is to sort out artefacts and off-target activity.

Experiment [4] is described as follows: inhibition of 3D7 malaria parasite growth – strain 3D7 (AID 2306).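 Note: 0% = DMSO wells and 100% = chloroquine plus artemisinin control wells.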 The settings on record: P. falciparum 3D7 erythrocytic growth, LDH absorbance, 72 h; at 2 µM; hits give high values.
In experiment [5] the target is Calcium-dependent protein kinase 1 (Plasmodium falciparum (isolate 3D7)) (UniProt P62344). Kind of experiment: PfCDPK1 kinase inhibitors, biochemical, TCAMS library (AID 1159585; cut-off not given, nearly all actives have IC50 up to about 0.98 µM;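 note: inhibitors leave more ATP so luminescence rises with inhibition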). The settings on record: recombinant PfCDPK1, Kinase-Glo ATP depletion luminescence.
Experiment [6] has as its target Plasmodium falciparum protein kinase 6 (PK6, PF3D7_1337100) (UniProt Q8IDW1). Briefly: PfPK6 kinase inhibitors, biochemical, TCAMS library (AID 1159586). Conditions: recombinant PfPK6, Kinase-Glo ATP depletion luminescence.
Experiment [7] addresses Protein kinase 7 (PK7), Plasmodium falciparum 3D7 (PF3D7_0213400) (UniProt Q7YTF7). Briefly: inhibition of Plasmodium PK7 catalytic activity – biochemical, TCAMS antimalarial set, Kinase-Glo luminescence (AID 1159587). The settings on record: recombinant PfPK7, Kinase-Glo ATP depletion luminescence.
Experiment [8] concerns the target Calcium-dependent protein kinase 4 (Plasmodium falciparum (isolate 3D7)) (UniProt Q8IBS5). Kind of experiment: PfCDPK4 kinase inhibitors, biochemical, TCAMS library (AID 1159588; cut-off not given, nearly all actives have IC50 up to about 0.91 µM). Conditions: recombinant PfCDPK4, Kinase-Glo ATP depletion luminescence. On the technique in general: Kinase-Glo measures the ATP left after a reaction by luminescence.

Sequence of L-lactate dehydrogenase (Plasmodium falciparum (isolate CDC / Honduras)) (Q27743 whole entry, looked up): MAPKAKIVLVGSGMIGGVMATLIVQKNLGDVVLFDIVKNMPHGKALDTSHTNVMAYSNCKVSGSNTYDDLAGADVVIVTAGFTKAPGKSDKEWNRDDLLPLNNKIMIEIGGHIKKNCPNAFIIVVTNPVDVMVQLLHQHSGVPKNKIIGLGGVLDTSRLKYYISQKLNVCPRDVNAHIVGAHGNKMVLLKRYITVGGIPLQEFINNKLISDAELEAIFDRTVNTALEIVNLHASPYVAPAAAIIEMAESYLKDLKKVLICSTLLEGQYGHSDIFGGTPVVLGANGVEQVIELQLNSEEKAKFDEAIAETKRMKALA
Sequence of Calcium-dependent protein kinase 1 (Plasmodium falciparum (isolate 3D7)) (P62344 whole entry, looked up): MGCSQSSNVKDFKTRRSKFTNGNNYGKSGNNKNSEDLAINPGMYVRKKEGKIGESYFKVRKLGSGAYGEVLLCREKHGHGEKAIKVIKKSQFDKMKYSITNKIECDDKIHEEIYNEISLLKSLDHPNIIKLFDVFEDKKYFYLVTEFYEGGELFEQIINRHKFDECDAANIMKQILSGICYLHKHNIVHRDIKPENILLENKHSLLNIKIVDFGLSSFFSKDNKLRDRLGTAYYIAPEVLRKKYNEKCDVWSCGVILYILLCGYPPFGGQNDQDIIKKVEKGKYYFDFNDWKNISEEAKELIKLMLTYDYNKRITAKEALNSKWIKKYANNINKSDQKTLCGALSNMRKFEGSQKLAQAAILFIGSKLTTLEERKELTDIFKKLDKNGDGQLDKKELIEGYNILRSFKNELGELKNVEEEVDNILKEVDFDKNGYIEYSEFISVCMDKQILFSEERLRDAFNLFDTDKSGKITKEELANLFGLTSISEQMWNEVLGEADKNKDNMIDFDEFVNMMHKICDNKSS
Sequence of Plasmodium falciparum protein kinase 6 (PK6, PF3D7_1337100) (Q8IDW1 1-305): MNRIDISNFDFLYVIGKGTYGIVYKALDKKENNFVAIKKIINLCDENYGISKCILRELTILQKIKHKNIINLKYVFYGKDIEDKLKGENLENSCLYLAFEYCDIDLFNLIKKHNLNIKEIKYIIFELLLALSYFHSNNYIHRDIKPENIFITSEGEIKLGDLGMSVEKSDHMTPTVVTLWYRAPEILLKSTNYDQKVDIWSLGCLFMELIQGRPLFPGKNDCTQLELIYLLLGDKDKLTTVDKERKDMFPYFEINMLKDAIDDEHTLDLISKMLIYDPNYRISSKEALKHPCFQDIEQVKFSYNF
Sequence of Calcium-dependent protein kinase 4 (Plasmodium falciparum (isolate 3D7)) (Q8IBS5 whole entry, looked up): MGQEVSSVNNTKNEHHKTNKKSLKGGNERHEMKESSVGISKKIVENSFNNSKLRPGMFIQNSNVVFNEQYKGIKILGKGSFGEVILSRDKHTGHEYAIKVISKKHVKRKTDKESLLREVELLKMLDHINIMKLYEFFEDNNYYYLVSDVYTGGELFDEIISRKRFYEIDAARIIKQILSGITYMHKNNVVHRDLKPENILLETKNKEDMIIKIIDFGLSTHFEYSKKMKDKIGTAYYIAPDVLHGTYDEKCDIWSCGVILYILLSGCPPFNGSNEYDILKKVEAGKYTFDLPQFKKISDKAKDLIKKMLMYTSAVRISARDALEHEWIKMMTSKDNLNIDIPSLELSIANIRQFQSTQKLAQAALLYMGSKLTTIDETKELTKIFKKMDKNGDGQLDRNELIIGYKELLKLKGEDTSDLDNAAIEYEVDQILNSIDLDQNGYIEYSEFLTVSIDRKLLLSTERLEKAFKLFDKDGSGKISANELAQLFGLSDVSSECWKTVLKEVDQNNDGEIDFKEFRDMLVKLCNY
Sequence of Protein kinase 7 (PK7), Plasmodium falciparum 3D7 (PF3D7_0213400) (Q7YTF7 1-343): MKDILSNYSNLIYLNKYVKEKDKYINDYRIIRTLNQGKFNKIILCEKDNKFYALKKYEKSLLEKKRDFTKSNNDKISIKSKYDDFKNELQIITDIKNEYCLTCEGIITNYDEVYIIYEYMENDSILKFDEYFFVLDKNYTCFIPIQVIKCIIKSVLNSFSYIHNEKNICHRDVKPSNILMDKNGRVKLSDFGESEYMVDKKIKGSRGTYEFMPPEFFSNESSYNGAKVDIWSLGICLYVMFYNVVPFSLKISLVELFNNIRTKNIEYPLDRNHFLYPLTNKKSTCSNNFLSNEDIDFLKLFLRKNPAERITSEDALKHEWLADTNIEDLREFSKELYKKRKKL

As for `Cc1nc2nc(N)nc(N)c2c(C)c1Cc1ccc(Cl)cc1`, the growth inhibition in experiment [1] was 22%; in experiment [4], 94% (active). The inhibition in experiment [2] was 62% (active); in experiment [3], 0%. The outcome in experiment [5], in experiment [6], in experiment [7] and in experiment [8] was inactive.
In the case of `CC(C)CN1C(=O)c2ccc(C(=O)Nc3nccs3)cc2C1=O`, the growth inhibition is 0% in experiment [1] and 89% (active) in experiment [4]. In addition, the results for the inhibition in experiment [2] and in experiment [3] were 3% and 1%, respectively. Besides, the result in experiment [5], in experiment [6], in experiment [7] and in experiment [8] was inactive.
Regarding `CNC(=O)C1Cc2c([nH]c3ccc(Br)cc23)C2(CCN(CCc3ccccc3)CC2)N1` (configuration not stated), the figures for the growth inhibition in experiment [1] and in experiment [4] were 60% (active) and 101% (active), respectively. The inhibition in experiment [2] was 15%; in experiment [3], -2%. Also, the result in experiment [5], in experiment [6], in experiment [7] and in experiment [8] was inactive.
In the case of `Oc1ccc(CCNCCCCCCNCCCc2ccc(Cl)cc2)cc1O`, the growth inhibition in experiment [1] was 3%; in experiment [4], 87% (active). For the same compound, the inhibition in experiment [2] was 13%; in experiment [3], -2%. Also, the result in experiment [5], in experiment [6], in experiment [7] and in experiment [8] was inactive.
As for `O=C(Nc1ccc(C(=O)Nc2cccc(C3=NCCN3)c2)cc1)Nc1ccc(C2=NCCN2)cc1`, the growth inhibition in experiment [1] is 98% (active); in experiment [4], 96% (active). The inhibition in experiment [2] was -16%; in experiment [3] it was -4%. Besides, the result in experiment [5], in experiment [6], in experiment [7] and in experiment [8] was inactive.
On to `Cc1ccc(NC(=O)c2ccc3ncccc3c2)cc1OC1CCN(Cc2ccc(F)cc2)CC1`, for which the growth inhibition in experiment [1] was 22%; in experiment [4] it was 91% (active). Besides, the inhibition in experiment [2] is 6%; in experiment [3] it was 1%. Further, the result in experiment [5], in experiment [6], in experiment [7] and in experiment [8] was inactive.
Take `COc1cc2nc(N3CCN(C(=O)c4c(Cl)nsc4-c4ccccc4Cl)CC3)nc(N)c2cc1OC`: the growth inhibition in experiment [1] is 101% (active); in experiment [4] it was 100% (active). In addition, the inhibition is 57% (active) in experiment [2] and -6% in experiment [3]. Also, the outcome in experiment [5], in experiment [6], in experiment [7] and in experiment [8] was inactive.
As for `Cc1noc(C)c1-c1ccc2c(Nc3ccc(Cl)cc3)c(C(N)=O)cnc2c1`, the growth inhibition in experiment [1] was 67% (active); in experiment [4], 94% (active). Also, the inhibition is 9% in experiment [2] and 7% in experiment [3]. Besides, the result in experiment [5], in experiment [6], in experiment [7] and in experiment [8] was inactive.
Turning to `CC(C)CCNC(=O)C1Cc2c([nH]c3ccc(Br)cc23)C2(CCN(Cc3ccccc3)CC2)N1` (configuration not stated), the growth inhibition was 68% (active) in experiment [1] and 96% (active) in experiment [4]. Also, the inhibition was 100% (active) in experiment [2] and -3% in experiment [3]. The result in experiment [5], in experiment [6], in experiment [7] and in experiment [8] was inactive.
Turning to `Cc1cc(-c2cccc(CNC3CCN(C)CC3)c2)ccc1S(=O)(=O)NCCN1CCCC1`, the growth inhibition in experiment [1] was 0%; in experiment [4], 100% (active). Moreover, the results for the inhibition in experiment [2] and in experiment [3] were 18% and 0%, respectively. Moreover, the outcome in experiment [5], in experiment [6], in experiment [7] and in experiment [8] was inactive.
In the case of `Nc1ccc2nc(C=Cc3ccccc3)[nH]c2c1`, the growth inhibition in experiment [1] is 89% (active); in experiment [4] it was 92% (active). In addition, the inhibition in experiment [2] was 7%; in experiment [3] it was 1%. For the same compound, the outcome in experiment [5], in experiment [6], in experiment [7] and in experiment [8] was inactive.
Turning to `CCC[C@@H]([C@@H](CC1CCCCC1)C(=O)N[C@@H](CCOC(=O)NCC)C(=O)Nc1nccs1)N(O)C=O`, the figures for the growth inhibition in experiment [1] and in experiment [4] were 79% (active) and 101% (active), respectively. In addition, the inhibition in experiment [2] is -13%; in experiment [3], -7%. The outcome in experiment [5], in experiment [6], in experiment [7] and in experiment [8] was inactive.
For `CCCCCCn1c(Sc2ccc(C#N)c([N+](=O)[O-])c2)nnc1-c1ccc(OC)cc1`, the results for the growth inhibition in experiment [1] and in experiment [4] were 51% (active) and 95% (active), respectively. The inhibition in experiment [2] was 19%; in experiment [3], 2%. Moreover, the outcome in experiment [5], in experiment [6], in experiment [7] and in experiment [8] was inactive.
As to `CC(=O)Nc1csc(-c2cnc(/C=C(\C)C[C@@H]3OC[C@H](C[C@@H]4O[C@H]4[C@@H](C)[C@H](C)O)[C@@H](O)[C@H]3O)o2)c1`, the growth inhibition is 8% in experiment [1] and 94% (active) in experiment [4]. The results for the inhibition in experiment [2] and in experiment [3] were 1% and 0%, respectively. Moreover, the outcome in experiment [5], in experiment [6], in experiment [7] and in experiment [8] was inactive.
For `Cn1cncc1-c1ccc2ncnc(Nc3ccc(OCc4ccccc4)cc3)c2c1`, the growth inhibition is 99% (active) in experiment [1] and 101% (active) in experiment [4]. Moreover, the inhibition in experiment [2] was 4%; in experiment [3], 1%. Besides, the outcome in experiment [5], in experiment [6], in experiment [7] and in experiment [8] was inactive.
`COc1ccc2nccc(NN=Cc3ccc([N+](=O)[O-])cc3)c2c1`: the growth inhibition in experiment [1] is 68% (active); in experiment [4], 100% (active). For the same compound, the inhibition is 9% in experiment [2] and -2% in experiment [3]. Also, the outcome in experiment [5], in experiment [6], in experiment [7] and in experiment [8] was inactive.
Regarding `CN(C)CCNCc1ccc(-c2ccc3c(Nc4ccc(F)cc4Cl)ccnc3c2)o1`, the growth inhibition in experiment [1] and in experiment [4] was 100% (active) in each case. For the same compound, the inhibition in experiment [2] is 31%; in experiment [3] it was -9%. The outcome in experiment [5], in experiment [6], in experiment [7] and in experiment [8] was inactive.
`CCN(CCCN1CCCCC1)c1cc(C)nc(Nc2ccc(OC)cc2)n1`: the growth inhibition is 24% in experiment [1] and 100% (active) in experiment [4]. The inhibition in experiment [2] was 23%; in experiment [3], -6%. The outcome in experiment [5], in experiment [6], in experiment [7] and in experiment [8] was inactive.
Take `Cc1cc(N[C@@H](Cc2ccccc2)C(=O)NCc2cccs2)nc(NCCOc2ccccc2)n1`: the growth inhibition is 31% in experiment [1] and 93% (active) in experiment [4]. Further, the inhibition was 2% in experiment [2] and -3% in experiment [3]. For the same compound, the outcome in experiment [5], in experiment [6], in experiment [7] and in experiment [8] was inactive.

The term inhibition denotes the drop in the measured response relative to a control, in per cent.
